CSC inhib – cancer stem cell inhibition. inhibition, % at 7.5 µM. 1.1% of 300,000 active. AID 2717. cancer stem cell-like cells viability, luminescence; in the data active = inhibition above about 75%; inconclusive = no clear call, values can overlap the other calls; tested in HMLE shEcad cells
SKKanGAS inh – SKKanGAS growth inhibition. S. pyogenes SKKanGAS, kanamycin growth, BacTiter-Glo, 6 h. inhibition, % at 7.5 µM. 1.3% of 300,000 active;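 active = mean replicate score, as percent of positive control median, at least 50; inconclusive = mean below 50 but one replicate at or above 50; inactive = mean and every replicate below 50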;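 also: strain carries kanamycin resistance gene driven by streptokinase promoter and grows in 40 µg/ml kanamycin; loss of luminescence reflects streptokinase promoter inhibition or plain growth inhibition; 0% = median of DMSO wells and 100% = positive control at its reference dose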
Beta cell apopt – blocks beta cell apoptosis; INS-1E cytokine-induced death, ATP luminescence, 48 h; percent of positive-control rescue, neutral wells zero; protection from apoptosis, % (no concentration beside the values); 0.8% of 300,000 active; AID 435005;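 active = Every replicate reaches about 75%, or at least half do and their mean reaches it too, limit read from the data; inconclusive = At least half of replicates reach the limit but their mean does not; inactive = Under half of replicates reach the limit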;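 also: 0% = cytokine-treated negative control wells and 100% = positive control rescue; higher means more ATP so stronger rescue from cytokine killing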
MPTP block – permeability transition pore inhibition; AID 602449; isolated mouse mitochondria, Ca2+ swelling absorbance, 30 min; inhibition, % at 10 µM; 1.4% of 360,000 active;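 active = inhibition of 50% or more, scaled per plate between neutral and stimulator controls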;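 also: 0% = DMSO wells given calcium and 100% = 1 mM EGTA wells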
Calb FLC – affects C. albicans growth with fluconazole; C. albicans CaCi-2 (fluconazole-resistant clinical isolate) + fluconazole, Alamar Blue growth, 48 h; growth inhibition, % (no concentration beside the values); 0.57% of 300,000 active; AID 1979;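 active = growth inhibition above about 58% in most replicates, limit read from the data, passing the limit was not always enough; inconclusive = exactly half the replicates above a set limit; inactive = most replicates below a set limit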;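 also: all wells also contain fluconazole at 8 µg/ml as a sub-toxic cotreatment; 0% = median of DMSO wells and 100% = median of geldanamycin control wells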
Mdm2-MdmX inh – inhibitors of human Mdm2/MdmX interaction. SaOS-2 split-luciferase Mdm2/MdmX complementation, luminescence. inhibition, % at 8 µM. 3% of 330,000 active;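 active = inhibition of at least 50% at 8 µM in the primary screen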
Target sequence (O15151 whole entry, looked up): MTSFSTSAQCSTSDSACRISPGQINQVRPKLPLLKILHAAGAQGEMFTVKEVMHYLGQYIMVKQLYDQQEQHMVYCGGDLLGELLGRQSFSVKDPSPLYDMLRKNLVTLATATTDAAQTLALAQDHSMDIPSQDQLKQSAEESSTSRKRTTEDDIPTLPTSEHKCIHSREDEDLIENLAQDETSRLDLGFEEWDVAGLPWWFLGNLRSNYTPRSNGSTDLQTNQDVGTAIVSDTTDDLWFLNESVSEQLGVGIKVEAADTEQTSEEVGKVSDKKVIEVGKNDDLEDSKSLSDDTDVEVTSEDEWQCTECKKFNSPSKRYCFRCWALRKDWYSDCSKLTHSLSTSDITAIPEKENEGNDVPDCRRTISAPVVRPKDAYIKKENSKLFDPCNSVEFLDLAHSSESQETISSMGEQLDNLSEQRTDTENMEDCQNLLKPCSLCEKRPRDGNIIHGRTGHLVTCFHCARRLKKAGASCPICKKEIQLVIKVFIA
Target sequence (Q00987 whole entry, looked up): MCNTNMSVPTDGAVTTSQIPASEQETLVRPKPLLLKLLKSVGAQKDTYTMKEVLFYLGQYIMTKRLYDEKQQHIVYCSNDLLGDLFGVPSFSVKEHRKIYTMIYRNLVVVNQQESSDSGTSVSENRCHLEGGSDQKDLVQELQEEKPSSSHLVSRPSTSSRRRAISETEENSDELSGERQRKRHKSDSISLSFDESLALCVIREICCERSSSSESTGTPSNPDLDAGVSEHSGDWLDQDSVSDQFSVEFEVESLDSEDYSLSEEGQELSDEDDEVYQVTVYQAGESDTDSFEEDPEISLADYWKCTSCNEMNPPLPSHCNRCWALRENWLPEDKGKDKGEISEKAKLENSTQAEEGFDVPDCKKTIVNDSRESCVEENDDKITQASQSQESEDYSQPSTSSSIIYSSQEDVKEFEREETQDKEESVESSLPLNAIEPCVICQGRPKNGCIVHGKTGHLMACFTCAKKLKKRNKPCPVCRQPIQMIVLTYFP
Rh123 counter – mitochondrial membrane potential, counter-screen. shares compounds with MPTP block. isolated mitochondria, Rhodamine 123 fluorescence. inhibition, % at 10 µM. 78% of 5,000 active. AID 624504; in the data active = inhibition above about 22%;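 also: 0% = DMSO vehicle and 100% = positive control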
Numbers without * were called inactive; ? = inconclusive; nt = not tested or not shown. In the library only some 5.4% were active in any assay of this set; here they are far more common.

SMILES	CSC inhib	SKKanGAS inh	Beta cell apopt	MPTP block	Calb FLC	Mdm2-MdmX inh	Rh123 counter
NC1=NC[C@H](Cc2ccc(O)cc2)N1CC1CCCCC1	8.2	6.1	3.1	-0.5	10.5	4.6	nt
O=C1C2CC=CCC2C(=O)N1c1ccc(N2CCN(c3ccccn3)CC2)c([N+](=O)[O-])c1 (configuration not stated)	55.5	-7.6	8.1	55.3*	0.5	14.7	45.1*
Cc1csc2ncnc(NNC(=O)c3ccc(Cl)cc3)c12	2.4	-3.0	32.0	55.2*	-6.2	22.3	38.9*
OC(CN1CCCCC1)CN(c1ccccc1)c1ccccc1 (configuration not stated)	-10.3	3.3	2.0	1.9	-11.6	17.3	nt
C/C(=N/NC(=O)c1cc2ccccc2cc1O)C1C(=O)c2ccccc2C1=O	48.3	83.3*	6.0	85.9*	-0.6	-3.0	17.4
O=C(N/N=C1\CC2CC=CC12)c1ccc(COc2ccccc2)cc1 (configuration not stated)	-7.3	3.2	1.0	0.4	-1.7	27.3	nt
Cc1nc2c3ccccc3n(Cc3ccccc3F)c2s1	27.9	38.5	-16.2	8.8	57.1	4.4	nt
COC(=O)c1ccc(NC(=S)NC(=O)c2c(-c3ccccc3)noc2C)cc1	-15.7	-4.2	-9.5	-0.6	25.9	-6.4	nt
CC(=O)N1CCCc2cc(S(=O)(=O)NCc3ccc(C)cc3)ccc21	-7.7	4.9	0.6	0.8	-7.1	-1.5	nt
CCOC(=O)c1sc(NC(=O)Nc2ccc(Cl)cc2)nc1C	36.2	15.1	27.0	96.6*	6.0	-61.6	67.1*
CCCc1ccc(Oc2cn[nH]c2-c2ccc(O)c(C)c2O)cc1	123.5*	88.5*	nt	88.9*	-9.9	24.4	83.1*
Cc1nnc(Sc2c(N)n(C)c(=O)[nH]c2=O)s1	-15.0	-2.2	-8.0	0.0	-0.3	8.6	nt
CCN1/C(=C/c2ccc3cc(C)cc(C)c3[n+]2CC)Sc2cc(C)ccc21	nt	nt	nt	87.2*	nt	nt	97.2*
CC(=O)Nc1ccc(S(=O)(=O)Nc2ccc3c(c2)OCCO3)cc1Cl	-0.3	-0.3	11.2	79.0*	-5.0	15.4	57.9*
CCC1(C)NC(=O)N(CC(=O)NCC(=O)Nc2c(C)cc(C)cc2C)C1=O (configuration not stated)	5.3	nt	3.7	0.8	nt	17.5	nt
O=C(NCc1ccccc1)C1CCC(=O)N(CCN2CCOCC2)C1 (configuration not stated)	4.0	7.3	-7.2	-0.1	9.2	19.0	nt
COc1ccc(-c2nnc(-c3cc4ccccc4oc3=O)o2)cc1	-1.8	-4.7	-3.0	0.5	8.0	-13.6	nt
Cc1ccc(C(=O)CC(=O)c2cccc(F)c2)c(O)c1	3.8	35.0	12.2	1.8	-6.4	43.5	nt
Cc1ccc2nc(C(Cl)(Cl)Cl)nc(N/N=C/c3ccncc3)c2c1	-8.9	8.1	4.0	-1.2	12.5	-0.6	nt
Cc1ccc(S(=O)(=O)Nc2ccc(N=Nc3ccc(O)cc3)cc2)cc1	36.3	13.4	-2.9	55.7*	-30.8	-10.2	42.7*
N#CC(=C1C=C(Br)C(=NO)C=C1Cl)c1ccc(Cl)cc1	nt	nt	nt	83.2*	nt	nt	85.3*
CN1CCN(C2=Cc3ccccc3Sc3cc(F)ccc32)CC1	18.4	3.1	-1.6	97.7*	-2.7	22.6	-8.6
N#C/C(=C\c1ccc(-c2ccccc2Cl)o1)C(=O)Nc1nc2ccccc2s1	2.7	12.3	-0.5	73.7*	0.9	7.9	43.3*
N#Cc1ccc(-c2nc3c(Cl)cc(C(F)(F)F)cn3c2Cc2ccsc2)cc1	nt	nt	nt	-0.2	nt	nt	nt
O=C(NCC(c1ccco1)N1CCc2ccccc21)C(=O)Nc1ccccc1F (configuration not stated)	0.3	3.3	-4.1	-1.6	-5.3	22.3	nt
SMILES	CSC inhib	SKKanGAS inh	Beta cell apopt	MPTP block	Calb FLC	Mdm2-MdmX inh	Rh123 counter
CC(Cc1cccs1)NC(=S)Nc1ccc(Cl)c(Cl)c1 (configuration not stated)	20.5	5.4	-3.4	80.2*	-23.5	-16.5	94.3*
CCOC(=O)c1ccc(NC(=O)Nc2nc3ccccc3s2)cc1	nt	nt	nt	83.3*	nt	nt	91.4*
CN(CC(=O)Nc1ccc(Cl)cc1)c1ccc(S(=O)(=O)N2CCCCC2)cc1[N+](=O)[O-]	27.3	7.4	-0.1	82.4*	-6.0	28.0	66.6*
CN1C(=O)N(CC(=O)N2CCN(S(=O)(=O)c3ccc4c(c3)CCC4)CC2)C(=O)C12CCCCC2	nt	nt	nt	0.0	nt	23.0	nt
Cn1nc(C(F)(F)F)c2cc(C(=O)Nc3ccc(F)c(Cl)c3)sc21	45.4	14.2	15.2	88.7*	1.9	32.9	76.2*
COc1ccc(C(=O)NCCN2CCOCC2)cc1[N+](=O)[O-]	-21.1	11.1	0.5	1.6	-2.8	16.4	nt
Cc1cc(NC2CCCCC2)nc2ccccc12	10.6	-9.8	16.7	4.2	-41.3	14.5	nt
CCc1ccc(NC(=O)COC(=O)C2(c3ccc(Cl)cc3)CCCC2)cc1	32.5	25.4	-2.1	65.1*	2.7	8.6	75.2*
Cc1ccc(-c2nc3sc(C(N)=O)c(N)c3c3c2CCCC3)cc1	17.6	21.4	-1.2	-3.6	-8.2	-5.5	nt
COc1ccc(CN(C)c2ccc(S(=O)(=O)N3CCN(C)CC3)cc2[N+](=O)[O-])cc1OC	nt	nt	102.1*	97.0*	nt	8.7	99.0*
Cc1ccnc(NCc2cc(Cl)cc(Cl)c2O)c1	nt	nt	nt	2.2	nt	nt	nt
Cc1c(CC(Cl)(Cl)Cl)c2c(n1O)CC(C)(C)CC2=O	-2.4	2.2	3.4	72.3*	17.5	-3.8	46.6*
CCOC(=O)N1CCN(C(=O)CCS(=O)(=O)c2ccc3c(c2)CC(C)N3C(=O)CC)CC1 (configuration not stated)	-9.9	1.7	-7.6	1.1	5.4	0.2	nt
Cc1ccc2nc(Cl)c(/C=N/NC(=O)c3ccccc3O)cc2c1	6.2	-8.8	-2.5	64.8*	3.3	8.6	75.8*
O=C(Cc1ccc(Cl)cc1Cl)Nc1cccc(S(=O)(=O)Nc2ccccc2F)c1	12.8	46.1	-6.0	65.3*	1.0	17.4	58.1*
CN(C(=O)CSc1nnc(C(F)(F)F)n1N)C1CCS(=O)(=O)C1 (configuration not stated)	-14.9	4.2	-8.9	2.3	-2.2	-7.2	nt
O=S(=O)(Nc1ccc2c(c1)OCCO2)c1ccc2oc3ccccc3c2c1	27.3	27.8	3.5	68.0*	-18.2	28.1	80.8*
CCC1(c2ccccc2)NC(=O)N(CC(=O)Nc2ccccc2N2CCCCC2)C1=O (configuration not stated)	-6.4	-2.7	4.2	0.9	0.4	8.5	nt
CCN1C(=O)[C@H]2[C@@H](c3ccc(-c4ccc(F)cc4)c(OC)c3)N3CCC[C@@]3(C(=O)OC)[C@H]2C1=O	8.3	13.2	-11.8	0.2	15.3	25.6	nt
CC(=O)c1cnc2nc(SCc3ccc(Cl)cc3)nn2c1C	-11.6	2.4	-0.3	0.1	1.2	1.2	nt
Cc1ccc(S(=O)(=O)CNC(=S)c2cccc(Cl)c2)cc1	0.9	32.9	-9.8	76.8*	-1.9	-5.1	82.8*
Cc1cc(C)c(O)c(CN(C)Cc2cc(Cl)cc(Cl)c2O)c1	nt	nt	nt	93.7*	nt	nt	86.9*
Cc1cccc(NC(=O)c2cc3c(=O)n4ccccc4nc3s2)c1	-2.0	-1.7	5.2	-0.3	14.3	6.8	nt
CC(C)CC(=O)Nc1ncc([N+](=O)[O-])s1	1.1	5.2	3.6	66.9*	-2.3	-34.3	56.0*

Screens from PubChem BioAssay.
